Results published in PubChem BioAssay (NCI).
Compounds without any hit were thinned out: in the full panel of roughly 79,000, 15% have a hit. Calls of active or inactive are those of the source. Cut-off read from the data, not from the text of the source: active = growth inhibition above about 70%; inactive = the rest.

Experiments:
[1] = NCI Yeast Anticancer Drug Screen. Data for the rad50 strain (AID 155);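 note: 0% = growth of vehicle-only cultures of the same strain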; details: S. cerevisiae rad50 strain growth inhibition; at 50.0 µM; stronger effect = higher value
Summary of the method: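 Inhibition values express reduced yeast growth in compound-treated cultures relative to vehicle-treated controls.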

[2] = NCI Yeast Anticancer Drug Screen. Data for the mec2-1 strain (AID 157); details: S. cerevisiae mec2-1 strain, at 50.0 µM, stronger effect = higher value
Summary of the method: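 Mutant yeast (mec2-1) grown with compound; growth inhibition relative to vehicle control reported.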

[3] = NCI Yeast Anticancer Drug Screen. Data for the sgs1 mgt1 strain (AID 161);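 note: 0% = growth of cultures given vehicle only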; details: S. cerevisiae sgs1 mgt1 strain, at 50.0 µM, stronger effect = higher value
Summary of the method: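 Yeast cells carrying a defined DNA-repair defect were exposed to test compounds. Growth inhibition was measured relative to vehicle-treated controls.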

[4] = NCI Yeast Anticancer Drug Screen. Data for the cln2 rad14 strain (AID 165);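 note: 0% = growth equal to vehicle treated cultures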; details: S. cerevisiae cln2 rad14 strain, at 50.0 µM, stronger effect = higher value
Summary of the method: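 Readout is yeast growth inhibition versus vehicle-treated controls, using a strain with cln2 and rad14 alterations exposed to compound.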

[5] = NCI Yeast Anticancer Drug Screen. Data for the bub3 strain (AID 167); details: S. cerevisiae bub3 mutant strain, at 50.0 µM, stronger effect = higher value
Summary of the method: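 Steps: expose the mutant yeast strain to compound; grow alongside vehicle-treated cultures; measure growth; express inhibition against the vehicle cultures.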

[6] = NCI Yeast Anticancer Drug Screen. Data for the mlh1 rad18 strain (AID 175); details: S. cerevisiae mlh1 rad18 strain growth inhibition; at 50.0 µM; stronger effect = higher value
Summary of the method: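 Genetically defined yeast (DNA repair-deficient) exposed to compounds; growth inhibition determined relative to vehicle.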

Measured: growth inhibition

Cc1ncc(C#N)c(N)n1
inactive: [1] -24.9% | [2] -18% | [3] 12.9% | [4] -7.1% | [5] -3.05% | [6] -5.4%

CC1CC(O)C2C3(C)CCCC2(COC3=O)C12CCC1(CCOC1=O)O2 (stereo unspecified)
inactive: [1] 4.4% | [2] 8.35% | [3] 18.3% | [4] 25.9% | [5] 8.35% | [6] 13.6%

Cc1cccc(C(=O)N(C(C)C)C(C)C)c1
inactive: [1] -0.9% | [2] -4.95% | [3] -4.25% | [4] -50.8% | [5] 26.2% | [6] -0.35%

O=C(Nc1ccccc1C(=O)NCC1CC1)c1cccs1
inactive: [1] -13.1% | [2] -29.9% | [3] 3.4% | [4] 5.35% | [5] 5.9% | [6] -1.6%

COc1ccc(/C(C#N)=C2C=C/C(=N/O)c3ccccc3\2)cc1
inactive: [1] -5.15% | [2] 14.6% | [3] 8.75% | [4] -22.2% | [5] 9.25% | [6] 19.9%

CCCCCCCCCCCCCCCCC1CC(=O)OC1=O (stereo unspecified)
inactive: [1] -4.35% | [2] -12.2% | [3] 5.9% | [4] 4.3% | [5] -11.3% | [6] 4.55%

Cc1cc(=O)n(-c2ccc(F)cc2)[nH]1
inactive: [1] -5.15% | [2] -14.1% | [3] 22.1% | [4] 2.8% | [5] 50.6% | [6] 12.1%

CC(=O)Nc1c(C)cc(C)cc1C
inactive: [1] 0.3% | [2] -0.35% | [3] -6.4% | [4] -11.8% | [5] 9.45% | [6] 0.1%

CCOC(=O)C1=C(C)NC(=O)NC1c1cccs1 (stereo unspecified)
inactive: [1] -11.2% | [2] -26.9% | [3] -14.4% | [4] 5.5% | [5] -14.2% | [6] -20.1%

CCOC(=O)C(O)C(O)C(=O)OCC (stereo unspecified)
inactive: [1] 21.4% | [2] -15.8% | [3] -29.3% | [4] -16.7% | [5] -2.85% | [6] 7.85%

O=C(c1ccccc1)C1CCC1
inactive: [1] 22.6% | [2] -5.25% | [3] 10.2% | [4] -17.5% | [5] 7.95% | [6] 6.75%

O=C(O)[C@@H]1[C@H]2C[C@H]3c4[nH]c5ccccc5c4CCN3C[C@@H]2CC[C@@H]1O
inactive: [1] -10.3% | [2] -27% | [3] 9.45% | [4] 6.5% | [5] -20.6% | [6] -19.9%

CC(=O)OCC(=O)[C@@]1(O)CC[C@H]2[C@@H]3CC[C@@H]4C[C@H](O)CC[C@]4(C)[C@H]3C(=O)C[C@@]21C
inactive: [1] 19.7% | [2] 7.15% | [3] 25.4% | [4] 7.75% | [5] -2.85% | [6] 20.6%

CC1(C(N)=O)CCC(C(=O)O)C1(C)C (stereo unspecified)
inactive: [1] 10.3% | [2] -3.45% | [3] 14.4% | [4] -29.9% | [5] -3.45% | [6] 8.15%

S=C1CCCCCN1
inactive: [1] 47.6% | [2] 17.8% | [3] 42.6% | [4] 9.95% | [5] 30.4% | [6] 30.8%

O=C(O)c1ccccc1NCc1ccco1
inactive: [1] -14.7% | [2] -40.9% | [3] 14% | [4] 7.85% | [5] -19.6% | [6] -5.7%

COc1cc(C2c3cc4c(cc3C3OC(=O)C2C3CO)OCO4)cc(OC)c1OC (stereo unspecified)
inactive: [1] -7.4% | [2] -9.95% | [3] -14.5% | [4] 6.25% | [5] -19.5% | [6] -3.85%

Cc1ccc(C(=O)NC2c3ccccc3Oc3ccccc32)cc1
inactive: [1] -0.25% | [2] -7.7% | [3] 4.65% | [4] -12% | [5] 6.85% | [6] -5%

O=C(/C=C/C(=O)c1ccccc1)c1ccccc1
inactive: [1] 41.8% | [2] 16.4% | [3] 28.1% | [4] -31.4% | [5] 36% | [6] 51.1%

Cc1cc(/C=C/c2ccc3cc(N(C)C)ccc3[n+]2C)c(C)n1-c1ccccc1
active: [1] 87.2% | [2] 87.2% | [3] 92.8% | [4] 93.2% | [5] 70.8% | [6] 95.8%

CC(=O)OCC1=CC2OC(=O)C3=COC(OC4OC(CO)C(O)C(O)C4O)C1C32 (stereo unspecified)
inactive: [1] 11.6% | [2] -3.55% | [3] 10.3% | [4] 13.4% | [5] 16.6% | [6] -51.6%

Oc1ccc(O)cc1
inactive: [1] 20.6% | [2] 15% | [3] -0.45% | [4] -22.6% | [5] -0.85% | [6] 40.3%

c1ccc(Sc2ccccc2)cc1
inactive: [1] -4.6% | [2] 10.5% | [3] -8.5% | [4] -63.6% | [5] -7.95% | [6] 0.85%

Nc1ccc(N)c([N+](=O)[O-])c1
inactive: [1] -30.9% | [2] -17.8% | [3] -27.3% | [4] -39% | [5] -14.8% | [6] -15.2%

O=C(O)CCCCNC(=O)c1ccccc1
inactive: [1] 19.6% | [2] -14.4% | [3] 3.25% | [4] 12.3% | [5] -4.8% | [6] 9.4%

Cc1ccncc1C(N)=O
inactive: [1] -1.4% | [2] -2.8% | [3] -9.55% | [4] -0.85% | [5] -11% | [6] 3.3%

COCCOCCCl
inactive: [1] 10% | [2] -19.3% | [3] -12.5% | [4] -7.95% | [6] -6.7%

NC(=O)NC(=O)c1ccc(Cl)cc1
inactive: [1] 14.8% | [2] -7.05% | [3] 19.2% | [4] 29.1% | [6] 11.3%

O=C(CN1CCNCC1)N1CCOCC1
inactive: [1] -25.6% | [2] -25.1% | [3] -17.8% | [4] -23.9% | [6] -13.8%

CC1(c2ccccc2)NC(=O)NC1=O (stereo unspecified)
inactive: [1] 26.7% | [2] -8.85% | [3] 0.8% | [4] -1.3% | [6] 23.9%

COC(=O)c1cc(-c2ccc(Cl)c(Cl)c2)[nH]c(=O)c1C#N
inactive: [1] -16.9% | [2] -18.9% | [3] -27.9% | [4] 21.7% | [6] 18.6%

Nc1ncnc2[nH]ncc12
inactive: [1] -0.9% | [2] 25.5% | [3] 37% | [4] -2.6% | [6] 14.1%

Cc1ccc(/C(C#N)=C/c2ccc3c(c2)OCO3)cc1
inactive: [1] 23.6% | [2] 25.5% | [3] 26.3% | [4] -14.3% | [6] 21.2%

NNc1ccccc1C(=O)O
inactive: [1] 4.4% | [2] -3.05% | [3] -2.55% | [4] -4.15% | [6] 14.8%

NC(CSC(c1ccccc1)(c1ccccc1)c1ccccc1)C(=O)O (stereo unspecified)
inactive: [1] 1.4% | [2] -18.8% | [3] -28.9% | [4] 20.8% | [6] -42.2%

CC(=O)Nc1cccc(NC(C)=O)n1
inactive: [1] 6.25% | [2] 10.8% | [3] 1.25% | [4] -5% | [6] 6.1%

COC(=O)c1ccccc1Br
inactive: [1] -1.7% | [2] 7.8% | [3] 3.4% | [4] -22.1% | [5] -3.75% | [6] 6.45%

C/C(=C\c1ccc([N+](=O)[O-])cc1)C(=O)O
inactive: [1] 23.6% | [2] 23.1% | [3] 19.2% | [4] 12.2% | [5] 31.4% | [6] 47.5%

O=C(/C=C\c1ccc(O)cc1)c1ccccc1
inactive: [1] 15.9% | [2] -14.3% | [3] 45.9% | [4] 8.6% | [5] 29.6% | [6] 14.1%

O=C(Cc1ccccc1)Cc1ccccc1
inactive: [1] -1.55% | [2] -5% | [3] -0.45% | [4] -3.3% | [5] -8.65% | [6] 13.6%

CCOC(=O)C(C#N)Cc1ccccc1 (stereo unspecified)
inactive: [1] -0.85% | [2] -2.15% | [3] -3.85% | [4] -14.2% | [6] -3.35%

CN(C)CCN(Cc1ccccc1)c1ccccc1
inactive: [1] -16.1% | [2] -41.6% | [3] -13.6% | [4] -10.7% | [6] -12%

CC(C)CCCC(=O)O
inactive: [1] -9.7% | [2] -7.5% | [3] -1.25% | [4] 27.8% | [5] -2.95% | [6] -13.8%
